# Screens deposited in PubChem BioAssay by several laboratories.
# Ba/F3 V617F tox – reduced viability of JAK2V617F-dependent Ba/F3 cells, primary screen, JAK2V617F inhibitor project, cell-based, Ba/F3 EpoR-JAK2V617F, luminescence; ATP luminescence; inhibition, % at 5.6 µM; 220,000 tested, 1.1% active;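 active = inhibition above the campaign mean plus 3 SD over all tested compounds, cut at about 24% in these data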;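 also: cytokine-independent growth of Ba/F3 cells driven by EpoR plus mutant JAK2; 0% = DMSO-treated cells and 100% = JAK inhibitor I control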
# BaF3 tox – parental Ba/F3 cell viability inhibition, counter-screen for JAK2V617F inhibitor project, murine pro-B, CellTiter-Glo luminescence; CellTiter-Glo ATP luminescence; inhibition, % at 5.6 µM; 220,000 tested, 1.1% active;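 active = inhibition above a per-campaign cutoff, the mean inhibition of all tested compounds plus 3 SD, cut at about 27% in these data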;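 also: 0% = DMSO wells and 100% = JAK Inhibitor I control wells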
# APP transl inh – inhibitors of APP translation via 5'UTR reporter, primary screen, APP 5'UTR luciferase, SH-SY5Y cells | inhibition, % at 2 µM | SH-SY5Y APP 5'UTR-luciferase reporter, luminescence | 190,000 tested, 0.82% active | AID 1285, 2008;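 active = inhibition above a set limit, derived from the sample mean plus 3 SD, cut at about 45% in these data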
# IEC-6 tox-1 – cytotoxicity in IEC-6 intestinal epithelial cells, primary screen, cytotoxicity control for KLF5 inhibitor project, cell-based, luminescence | IEC-6 cytotoxicity, luminescence viability | 290,000 tested, 0.78% active | inhibition, % at 5 µM | AID 1825, 2009;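 also: 0% = plate median of test compound wells and 100% = cytotoxic reference compound wells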
# KLF5 inhibitor – KLF5 expression inhibitors, primary screen, DLD-1 cells, luminescence | DLD-1 KLF5 promoter-luciferase reporter | AID 1700, 2009 | 290,000 tested, 0.23% active | inhibition, % at 5 µM;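 active = inhibition above a per-plate limit of that plate's mean compound inhibition plus 3 SD, cut at about 60% in these data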;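 also: 0% = DMSO wells and 100% = LY294002 at 200 µM; higher means less KLF5 promoter-driven luciferase light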
# KLF5 confirm – KLF5 expression inhibitors, confirmation, DLD-1 cells, luminescence | AID 1834, 2009 | DLD-1 KLF5 promoter firefly luciferase reporter | inhibition, % at 4 µM | 610 tested, 79% active | shares compounds with KLF5 inhibitor;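 active = inhibition above a set limit taken from the earlier primary screen, cut at about 63% in these data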;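 also: 0% = DMSO wells and 100% = LY294002 at 200 µM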
# IEC-6 tox-2 – cytotoxicity in rat IEC-6 cells, cytotoxicity control for KLF5 inhibitor project, cell-based, luminescence, triplicate; shares compounds with KLF5 inhibitor; IEC-6 rat intestinal cells, viability luminescence; inhibition, % at 4 µM; 610 tested, 56% active; in the data active = inhibition above about 23%;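 also: cells exposed to compounds for 48 hours before viability read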
# IEC-6 tox confirm – cytotoxic compounds in IEC-6 epithelial cells, confirmation, cytotoxicity control, cell-based, luminescence. shares compounds with IEC-6 tox-1. IEC-6 rat intestinal epithelial viability. inhibition, % at 5 µM. 1,900 tested, 63% active;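 also: 0% = vehicle and 100% = reference cytotoxic drug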
# Starred values were filed as active, the others as inactive; x = no result shown. An excerpt weighted towards active compounds, which were near 1.9% of everything screened. Rule as the data show it, unless noted: active = inhibition above about 22%; inactive = the rest.
SMILES,Ba/F3 V617F tox,BaF3 tox,APP transl inh,IEC-6 tox-1,KLF5 inhibitor,IEC-6 tox confirm,others
CCn1nc(-c2ccccc2)nc2c(=O)n(C)c(=O)nc1-2,9,-1,4,99*,-37,60*,
CCOc1cc2c(cc1OCC)-n1cccc1C(c1cc(OC)ccc1F)NC2 (stereo not given),x,x,x,5,-19,x,
C/C=C(\C)C(=O)N[C@@H](c1ccccc1)[C@@H](O)C(=O)O[C@H]1C[C@@]2(O)[C@@H](OC(=O)c3ccccc3)C3[C@](C)(C(=O)[C@H](O)C(=C1C)C2(C)C)[C@@H](O)C[C@H]1OC[C@@]31OC(C)=O (stereo not given in full),x,x,x,89*,50,70*,
O=C(Nc1nccs1)C(Cl)(Cl)Cl,2,5,5,-2,-1,x,
CCOC(=O)c1c(C)n(Cc2ccccc2)c2ccc(OCC(O)CNC(C)(C)C)cc12 (stereo not given),x,x,x,-2,-2,x,
CC(C)[C@H]1C(=O)O[C@H](C(C)C)C(=O)N(C)[C@@H](C(C)C)C(=O)O[C@H](C(C)C)C(=O)N(C)[C@@H](C(C)C)C(=O)O[C@H](C(C)C)C(=O)N1C,98*,77*,5,89*,70*,54*,KLF5 confirm=-3;IEC-6 tox-2=10
CCc1ccc(-c2nn(Cc3ccccc3)cc2C=O)cc1,6,6,-133,0,-197,x,
C[C@]12CCC3[C@@H](CCC4=CC(=O)CC[C@@]43C=O)C1CCC2=O (stereo not given in full),x,x,x,10,-16,x,
CN(C)c1ccc(C(=O)c2ccc(N(C)C)cc2)cc1,21,19,x,33*,-42,50*,
COc1cc(C)c(CNCCc2c[nH]c3ccccc23)cc1C,x,x,x,24*,-4,0,
CC(=O)OC(C)(C)/C=C/C(=O)C(C)(O)C1[C@H](O)C[C@@]2(C)C3CC=C4C(CC[C@@H](O)C4(C)C)[C@]3(CO)C(=O)C[C@]12C (stereo not given in full),x,x,x,99*,90*,97*,KLF5 confirm=93*;IEC-6 tox-2=96*
CC(=O)OC(C)(C)/C=C/C(=O)[C@](C)(O)[C@H]1[C@H](O)C[C@@]2(C)[C@@H]3CC=C4[C@H](C[C@H](O)C(=O)C4(C)C)[C@]3(C)C(=O)C[C@]12C,101*,88*,90*,98*,83*,x,
COc1ccccc1NC(=O)c1cn(CCC#N)nc1-c1cccc(Cl)c1,x,x,x,-6,-22,x,
CC(=O)c1cn(Cc2ccccc2C#N)c2ccccc12,46*,67*,-4,16,-11,x,
CC[C@@]1(O)C(=O)OCc2c1cc1n(c2=O)Cc2cc3ccccc3nc2-1,98*,93*,x,97*,62*,72*,KLF5 confirm=94*;IEC-6 tox-2=75*
CN1CCC(O)(c2cccs2)C(C(=O)c2cccs2)C1 (stereo not given),x,x,x,5,-5,x,
COC(=O)C(Cc1ccc(N(CCCl)CCCl)cc1)N=Cc1ccccc1O (stereo not given),x,x,x,90*,-12,78*,
COc1ccc(CNCCc2c[nH]c3ccccc23)c(OC)c1C,x,x,x,14,-15,x,
CNc1cc(Cl)c2nonc2c1[N+](=O)[O-],50*,79*,84*,93*,5,37*,
COc1cccc(OC)c1C1=NCC(=O)Nc2c1oc1ccc(Br)cc21,75*,39*,93*,34*,35,57*,
Nc1ccccc1C(=O)OCc1ccc([N+](=O)[O-])cc1,1,5,-9,-4,-88,x,
O=C1C(=O)c2ccccc2-c2ccccc21,100*,102*,58*,103*,106*,x,KLF5 confirm=114*;IEC-6 tox-2=101*
Cc1nc2c(=O)n(C)c(=O)nc-2n(C)n1,99*,101*,6,102*,105*,96*,KLF5 confirm=115*;IEC-6 tox-2=96*
CCOC(=O)c1[nH]c2ccc(OC)cc2c1C(SCC(=O)O)c1ccc(C(F)(F)F)cc1 (stereo not given),x,x,x,-2,-18,x,
CC(C)OP(=O)(Oc1ccc(C(O)C(Cl)(Cl)Cl)cc1)OC(C)C (stereo not given),-6,1,x,0,-48,x,
SMILES,Ba/F3 V617F tox,BaF3 tox,APP transl inh,IEC-6 tox-1,KLF5 inhibitor,IEC-6 tox confirm,others
CCOc1cccc(CNCCc2c(C)[nH]c3ccc(OC(F)(F)F)cc23)c1O,x,x,x,12,-4,x,
Oc1ccc(C(=C(Cl)Cl)c2ccc(O)cc2)cc1,x,x,x,-5,-40,x,
CCC(C)C(NC(=O)CCCNC(=O)CCC(=O)OC1O[C@H]2OC3(C)CC[C@H]4[C@H](C)CCC(C1C)C24OO3)C(=O)O (stereo not given in full),x,x,x,34*,83*,26*,KLF5 confirm=84*;IEC-6 tox-2=41*
O=C(O)c1cccc2nc3ccccc3nc12,1,7,2,40*,-26,16,
CC(=O)O[C@@]12CO[C@@H]1C[C@H](O)[C@@]1(C)C(=O)[C@H](O)C3=C(C)[C@@H](O)C[C@@](O)([C@@H](OC(=O)c4ccccc4)C12)C3(C)C (stereo not given in full),x,x,x,6,-9,x,
CN(C)C(=O)O/N=C(\N)COc1ccc(C(C)(C)C)cc1,6,2,x,3,-10,x,
CN(C)CCN(C(=O)COc1ccc(Cl)cc1)c1nc2cc3c(cc2s1)OCO3,x,x,x,-7,-19,x,
CC(=O)O[C@H]1C(=O)[C@@]2(C)C([C@H](OC(=O)c3ccccc3)[C@]3(O)C[C@H](OC(=O)[C@H](O)[C@@H](NC(=O)Cc4ccccc4)c4ccccc4)C(C)=C1C3(C)C)[C@]1(OC(C)=O)CO[C@@H]1C[C@@H]2O (stereo not given in full),x,x,x,91*,54,86*,
COc1cc2c(cc1OC)[C@@H]1C(=O)c3ccc4c(c3O[C@@H]1CO2)C[C@H](C(C)C)O4,71*,65*,x,35*,28,25*,
COc1ccc(-c2nc3ccccc3c(=O)n2-c2ccc(OC)cc2)cc1,-1,2,-10,1,-8,x,
CC(=NCCC1=CCCCC1)c1c(O)[nH]c(=O)[nH]c1=O,6,5,-11,3,26,x,
C[C@@H]1O[C@@H](O[C@H]2C[C@@H](O)[C@]3(CO)[C@H]4[C@H](O)C[C@]5(C)[C@@H](C6COC(=O)C6)CC[C@]5(O)[C@@H]4CC[C@]3(O)C2)[C@H](O)[C@H](O)[C@H]1O (stereo not given in full),4,6,93*,2,64*,x,KLF5 confirm=71*;IEC-6 tox-2=3
